PubChem BioAssay (EPA / NIEHS)
Activity calls are given as the source filed them. Rule for the calls: active = hit-call score of the fitted dose curve at least 0.9, where 1 is the maximum; inactive = score below 0.9.

molecular target: Hepatocyte nuclear factor 6 (Homo sapiens) (UniProt Q9UBC0); experiment: ATG_HNF6_CIS: Attagene CIS-FACTORIAL HepG2 Assay for human Hepatocyte Nuclear Factor 6 (HNF6) (AID 2282952); conditions: HepG2 Attagene cis-factorial HNF6 reporter transcription; actives raise or lower the signal
Method: ATG_CIS is a cell-based, multiplexed-readout assay that uses HepG2, a human liver cell line, with measurements taken at 24 hours after chemical dosing in a 24-well plate.ATG_HNF6_CIS is one of 52 assay component(s) measured or calculated from the ATG_CIS assay. It is designed to make measurements of mRNA induction, a form of inducible reporter, as detected with fluorescence intensity signals by Reverse transcription polymerase chain reaction (RT-PCR) and Capillary electrophoresis technology.Data from the assay component ATG_HNF6_CIS was analyzed into 1 assay endpoint. This assay endpoint, ATG_HNF6_CIS, was analyzed with bidirectional fitting relative to DMSO as the negative control and baseline of activity. Using a type of inducible reporter, measures of mRNA for gain or loss-of-signal activity can be used to understand the reporter gene at the transcription factor-level as they relate to the gene ONECUT1. Furthermore, this assay endpoint can be referred to as a primary readout, because this assay has produced multiple assay endpoints where this one serves a reporter gene function. To generalize the intended target to other relatable targets, this assay endpoint is annotated to the dna binding intended target family, where the subfamily is homeobox protein.
Human liver HepG2 cells are transiently transfected with multiple reporter transcription units (MRTUs) in 6-well plates using FuGene 6 reagent (Roche; 3 ml FuGene/1 mg DNA). The MRTU constructs are regulated by a cis-regulating element (promoter). […] A major difference between the CIS and TRANS system is that in CIS activities of endogenous TFs are measured, whereas the TRANS assay evaluates changes in activities of exogenous, chimeric NR-Gal4 proteins. […] At the end of 24 hour incubation, total RNA was isolated using TriZol reagent (Invitrogen). The isolated RNA is then reverse-transcribed using oligo(dT) primer and Mo-MLV reverse transcriptase (Invitrogen) with DNAse I (Ambion) treatment for 30 min. The one-tenth of the produced cDNA was amplified by PCR using Taq DNA polymerase (Invitrogen) and two reporter sequence-specific primers. The PCR products were fluorescently labeled by primer extension with 6-arboxyfluorescein (6-FAM) 5'-labeled reporter sequence-specific primer (2 min at 95 C, 20 s at 68 C and 10 min at 72 C) and these products were digested with 5U of HpaI (New England Biolabs) for 2h at 37 C. The fragments were purified using Qiaquick PCR columns (Qiagen), analyzed on an ABI 3130xL genetic analyzer (Applied Biosystems) with peak positions identified by using a set of X-rhodamine (ROX)-labeled MapMarker1000 molecular weight standards (BioVentures). The raw capillary electrophoresis data was processed using Attagraph software (Attagene).

Chain of Hepatocyte nuclear factor 6 (Homo sapiens) (Q9UBC0 whole entry, looked up): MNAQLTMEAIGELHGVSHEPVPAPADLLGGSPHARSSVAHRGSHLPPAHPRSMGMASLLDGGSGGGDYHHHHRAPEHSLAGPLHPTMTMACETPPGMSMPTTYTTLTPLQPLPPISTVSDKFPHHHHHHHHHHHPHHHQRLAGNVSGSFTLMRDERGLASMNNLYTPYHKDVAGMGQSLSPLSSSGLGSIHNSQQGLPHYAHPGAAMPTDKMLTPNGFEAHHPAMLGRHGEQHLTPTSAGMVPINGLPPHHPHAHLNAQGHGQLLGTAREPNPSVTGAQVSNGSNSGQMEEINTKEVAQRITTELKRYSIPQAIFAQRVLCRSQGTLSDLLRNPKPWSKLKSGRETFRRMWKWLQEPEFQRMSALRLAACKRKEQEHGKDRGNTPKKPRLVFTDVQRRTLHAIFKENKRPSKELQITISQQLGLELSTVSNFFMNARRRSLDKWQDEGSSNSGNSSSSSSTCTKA

| SMILES | outcome | AC50 |
| --- | --- | --- |
| COc1ccc(NC(C)=O)cc1N | inactive |  |
| O=C1OC(=O)c2cc(Oc3ccc4c(c3)C(=O)OC4=O)ccc21 | inactive |  |
| Cc1cc(C)c(C)c(O)c1 | inactive |  |
| COc1ccc([C@@H]2CC(=O)c3c(O)cc(O[C@@H]4O[C@H](CO[C@@H]5O[C@@H](C)[C@H](O)[C@@H](O)[C@H]5O)[C@@H](O)[C@H](O)[C@H]4O)cc3O2)cc1OC | inactive |  |
| CCCCCCCC[N+](C)(CCCCCCCC)CCCCCCCC | inactive |  |
| CCCCC(CC)COCC1CO1 (stereo not given) | inactive |  |
| CC1(C)S[C@@H]2[C@H](NC(=O)COc3ccccc3)C(=O)N2[C@H]1C(=O)O | inactive |  |
| O=S(=O)(O)c1ccccc1C=Cc1ccc(-c2ccc(C=Cc3ccccc3S(=O)(=O)O)cc2)cc1 | inactive |  |
| CN1C(=O)N(C)C(O)C1O (stereo not given) | inactive |  |
| CC(C)(C)C(=O)C=Cc1ccc(Cl)cc1 |  | 23.6 µM (active) |
| C1CN(SSN2CCOCC2)CCO1 | inactive |  |
| C=CC=CC=CCCCCC | inactive |  |
| CCN(CC)c1ccc(C(=O)c2ccccc2C(=O)O)c(O)c1 | inactive |  |
| CCCCCCCC/C=C\CCCCCCCC(=O)OCCO | inactive |  |
| CCCCCc1ccc(Cl)cc1 | inactive |  |
| Cc1ccc2c(c1)C(=O)c1ccccc1C2=O | inactive |  |
| CC(=O)OCC(=O)[C@@]12N=C(C)O[C@@H]1C[C@H]1[C@@H]3CCC4=CC(=O)C=C[C@]4(C)[C@H]3[C@@H](O)C[C@@]12C | inactive |  |
| CCCCCCCOC(=O)CCC | inactive |  |
| CC(C)CCCCCOC(=O)CCS | inactive |  |
| O=C1C(N(CO)C(=O)NCO)N(CO)C(=O)N1CO (stereo not given) | inactive |  |

| SMILES | outcome | AC50 |
| --- | --- | --- |
| OCCN(CCO)c1ccccc1 | inactive |  |
| O=C(c1ccccc1)c1ccc(O)c(O)c1O | inactive |  |
| CCCCOCCOC(=O)COc1nc(Cl)c(Cl)cc1Cl | inactive |  |
| O=c1c2ccccc2oc2ccccc12 | inactive |  |
| CCOC(F)(F)C(F)(F)C(F)(F)C(F)(F)F | inactive |  |
| O=C(Cl)c1cc(C(=O)Cl)cc(C(=O)Cl)c1 | inactive |  |
| CC1=CC[C@H](C(C)C)C=C1 | inactive |  |
| O=C(c1ccc(O)cc1)c1ccc(O)cc1O | inactive |  |
| CCOC(=O)NNc1nncc2ccccc12 | inactive |  |
| CCOC(=O)CC(C(C)=O)C(C)=O | inactive |  |
| CCCCCCC1(C)CCC(=O)O1 (stereo not given) | inactive |  |
| CCCCC/C=C\CCC=O | inactive |  |
| CC=CCO | inactive |  |
| O=C(C=Cc1ccccc1)OCc1ccccc1 | inactive |  |
| CC(C)(C)c1ccc(-c2ccc(C(C)(C)C)cc2)cc1 | inactive |  |
| CCOC(=O)c1ccccc1C(=C1C=C(Br)C(=O)C(Br)=C1)c1cc(Br)c(O)c(Br)c1 | inactive |  |
| CCCc1ccc(OC)cc1 | inactive |  |
| COc1ccc2nc(N)sc2c1 | inactive |  |
| Cn1c(=O)[nH]c2ncn(C)c2c1=O | inactive |  |
| Cc1ccc(C(C)(C)C)cc1 | inactive |  |
